The values that follow come from PubChem BioAssay (NCI).

Among the test systems are DU-145 prostate; K-562 leukemia; MALME-3M melanoma; MDA-MB-231 breast; RXF 393 renal; SF-268 CNS; SF-295 CNS; SF-539 CNS; UACC-257 melanoma; M14 melanoma; HCT-15 colon; HT29 colon; SNB-75 CNS; SNB-19 CNS; U251 CNS; PC-3 prostate; SK-MEL-5 melanoma; UACC-62 melanoma; LOX IMVI melanoma; SK-MEL-28 melanoma.
Common to all, as to experiment: NCI-60 one-dose screen, 48 h (100 = growth as untreated, 0 = no growth, -100 = all killed)
Common to all, as to settings: 10 µM unless noted

Structures are written as SMILES. About 83,000 compounds went through this panel and 20% of them were active in at least one assay; those are over-represented in the sample as a whole.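 Single-dose data. Exposure time 48 hours. Values below 10 considered active.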 Values without a mark were called inactive. Calls of active or inactive are those of the source.

In the case of `Cc1cc(NCc2cc(Nc3ccnc4cc(Cl)ccc34)ccc2F)nc(N2CCOCC2)n1`, the growth was 23.8% with DU-145 prostate; 4.21% (active) with K-562 leukemia; -0.307% (active) with MALME-3M melanoma; 19.1% in the experiment with MDA-MB-231 breast; -3.51% (active) with RXF 393 renal; 42.4% in the experiment on SF-268 CNS. The growth in the experiment on SF-295 CNS was -71.6% (active); with SF-539 CNS it was -29.4% (active); in the experiment with UACC-257 melanoma, 50.8%; with M14 melanoma it was -22.9% (active); in the experiment with HCT-15 colon, 12.4%; in the experiment with HT29 colon it was 8.57% (active). For the same compound, the growth in the experiment with SNB-75 CNS is -22.2% (active); in the experiment with SNB-19 CNS, 56.1%; with U251 CNS, -48% (active); with PC-3 prostate, 37.5%; in the experiment on SK-MEL-5 melanoma it was 28.4%; in the experiment on UACC-62 melanoma, 4.01% (active). Besides, the values for the growth in the experiment with LOX IMVI melanoma and with SK-MEL-28 melanoma were -78.4% (active) and 5.36% (active), respectively.

Consider `O=C(NCCCNc1cc(-c2cn(-c3ccccc3)nc2-c2cccc(O)c2)ccn1)c1ccc(F)cc1`, for which the growth in the experiment with DU-145 prostate is 48.4%; in the experiment on K-562 leukemia, 0.281% (active); in the experiment on MALME-3M melanoma, -12.1% (active); with MDA-MB-231 breast, -13.6% (active); with RXF 393 renal, 15.9%; in the experiment with SF-268 CNS, 31.3%. Besides, the growth with SF-295 CNS was -4.5% (active); in the experiment with SF-539 CNS, 13.9%; in the experiment on UACC-257 melanoma, -51.7% (active); with M14 melanoma it was -41.8% (active); in the experiment with HCT-15 colon, -4.32% (active); with HT29 colon, 0.339% (active). Further, the growth is 10.9% in the experiment with SNB-75 CNS; 54.2% in the experiment with SNB-19 CNS; 15.6% in the experiment with U251 CNS; 12.6% in the experiment on PC-3 prostate; -24.8% (active) with SK-MEL-5 melanoma; -1.62% (active) in the experiment on UACC-62 melanoma. For the same compound, the growth in the experiment with LOX IMVI melanoma is 21.5%; in the experiment on SK-MEL-28 melanoma, -34.8% (active).

For the compound `CCOC(=O)c1c2ncccc2n2c(=O)n(-c3ccccc3C)nnc12`, the growth was 142% in the experiment on DU-145 prostate; 86.4% in the experiment on K-562 leukemia; 145% with MALME-3M melanoma; 104% with MDA-MB-231 breast; 107% in the experiment with RXF 393 renal; 117% in the experiment with SF-268 CNS. Besides, the growth in the experiment with SF-295 CNS was 105%; with SF-539 CNS, 91.8%; in the experiment with UACC-257 melanoma, 91.7%; with M14 melanoma, 99%; with HCT-15 colon, 100%; in the experiment with HT29 colon, 112%. Further, the growth in the experiment with SNB-75 CNS is 84%; in the experiment on SNB-19 CNS, 105%; in the experiment on U251 CNS, 105%; with PC-3 prostate, 122%; with SK-MEL-5 melanoma, 84%; with UACC-62 melanoma, 95.3%. Moreover, the growth in the experiment with LOX IMVI melanoma is 86.5%; in the experiment on SK-MEL-28 melanoma, 157%.

For the compound `O=c1[nH]nc(-c2ccccc2)c2c(-c3ccccc3)onc12`, the growth in the experiment with DU-145 prostate is 25.1%; in the experiment on K-562 leukemia it was 9.89% (active); in the experiment with MALME-3M melanoma, 37.2%; in the experiment on MDA-MB-231 breast, 50.3%; with RXF 393 renal, 12.3%; in the experiment with SF-268 CNS it was 42%. In addition, the growth with SF-295 CNS is 35.7%; in the experiment on SF-539 CNS, 0.0732% (active); with UACC-257 melanoma, 71.2%; with M14 melanoma, 45.4%; in the experiment on HCT-15 colon, 32.2%; with HT29 colon it was 22.2%. Further, the growth with SNB-75 CNS was -5.82% (active); in the experiment with SNB-19 CNS, 49.9%; with U251 CNS, 30.6%; in the experiment on PC-3 prostate, 26.6%; with SK-MEL-5 melanoma, 11%; with UACC-62 melanoma, 34%. Also, the growth in the experiment with LOX IMVI melanoma was 49.6%; in the experiment on SK-MEL-28 melanoma it was 69.8%.

Consider `CC1(c2ccccc2)NC(=O)N(NC(=O)CSc2nc(-c3cccs3)nc3ccccc23)C1=O` (stereo not given), for which the growth was 106% in the experiment on DU-145 prostate; 88.8% with K-562 leukemia; 100% in the experiment with MALME-3M melanoma; 90.9% with MDA-MB-231 breast; 78.1% in the experiment with RXF 393 renal; 97.8% in the experiment with SF-268 CNS. The growth with SF-295 CNS was 99.3%; with SF-539 CNS, 95%; in the experiment on UACC-257 melanoma, 83.5%; in the experiment on M14 melanoma it was 109%; in the experiment with HCT-15 colon, 91.2%; with HT29 colon it was 108%. Besides, the growth is 96.4% in the experiment on SNB-75 CNS; 92.2% in the experiment with SNB-19 CNS; 94.6% in the experiment on U251 CNS; 90.8% with PC-3 prostate; 85.2% in the experiment with SK-MEL-5 melanoma; 69% in the experiment on UACC-62 melanoma. In addition, the growth with LOX IMVI melanoma was 95.9%; in the experiment with SK-MEL-28 melanoma, 115%.

As to `O=c1c2cc(F)ccc2sc2c(NCCN3CCCCC3)nc3ccccc3c12`, the growth is 53.5% in the experiment with DU-145 prostate; -30.8% (active) with K-562 leukemia; 58.5% in the experiment on MALME-3M melanoma; 35.5% with MDA-MB-231 breast; 39.7% with RXF 393 renal; 49.7% in the experiment on SF-268 CNS. The growth in the experiment on SF-295 CNS was 56%; with SF-539 CNS, 70.1%; in the experiment on UACC-257 melanoma it was 65.1%; with M14 melanoma, -61.7% (active); in the experiment on HCT-15 colon, 13.7%; with HT29 colon, 10.7%. Further, the growth is 37.3% in the experiment on SNB-75 CNS; 66.6% in the experiment on SNB-19 CNS; 40.1% in the experiment on U251 CNS; 53.1% in the experiment on PC-3 prostate; 70.1% in the experiment on SK-MEL-5 melanoma; 36.7% in the experiment on UACC-62 melanoma. The growth with LOX IMVI melanoma was -62.8% (active); in the experiment on SK-MEL-28 melanoma, -14.9% (active).

With `Cn1c(=O)c2[nH]c(NN)nc2n(C)c1=O`, the growth is 123% in the experiment with DU-145 prostate; 100% in the experiment on K-562 leukemia; 135% with MALME-3M melanoma; 116% with MDA-MB-231 breast; 123% in the experiment on RXF 393 renal; 108% with SF-268 CNS. Further, the growth was 108% in the experiment on SF-295 CNS; 111% with SF-539 CNS; 119% with UACC-257 melanoma; 102% in the experiment with M14 melanoma; 97.2% in the experiment with HCT-15 colon; 105% in the experiment on HT29 colon. Besides, the growth in the experiment with SNB-75 CNS was 89.6%; in the experiment with SNB-19 CNS, 110%; in the experiment with U251 CNS, 105%; in the experiment with PC-3 prostate it was 101%; in the experiment on SK-MEL-5 melanoma, 105%; in the experiment on UACC-62 melanoma it was 114%. Besides, the growth with LOX IMVI melanoma is 101%; in the experiment with SK-MEL-28 melanoma, 103%.

Take `COc1ccc(CN2C(=O)C(Cl)=C(Nc3cccc(C(F)(F)F)c3)C2=O)cc1`: the growth was 84.9% in the experiment on DU-145 prostate; 27.9% with K-562 leukemia; 52.1% in the experiment on MALME-3M melanoma; 46.6% in the experiment on MDA-MB-231 breast; 23.6% in the experiment on RXF 393 renal; 33.7% in the experiment on SF-268 CNS. Moreover, the growth in the experiment on SF-295 CNS was 38.1%; in the experiment on SF-539 CNS it was 7.41% (active); in the experiment on UACC-257 melanoma, 54.9%; with M14 melanoma, 63.5%; with HCT-15 colon it was 34.8%; in the experiment on HT29 colon, 57.1%. For the same compound, the growth is 66.9% in the experiment with SNB-75 CNS; 44.7% with SNB-19 CNS; 28.2% in the experiment with U251 CNS; 19.2% in the experiment on PC-3 prostate; 63.3% in the experiment with SK-MEL-5 melanoma; 58.1% in the experiment with UACC-62 melanoma. The growth in the experiment on LOX IMVI melanoma is 25.2%; in the experiment with SK-MEL-28 melanoma, 55.2%.
